Screens from PubChem BioAssay.
RXFP1 antag – qHTS Assay for Antagonists of the Relaxin Receptor RXFP1; activity change, negative = inhibition, % at 57.5 µM; AID 1259400, 2018; 0.59% of 350,000 active; HEK293-RXFP1, relaxin-stimulated cAMP HTRF, 30 min; active compounds read low;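 active = activity change of -60% or lower, but not beyond a set lower limit; inconclusive = change between -60% and -40%, or beyond the set limit; inactive = change above -40%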
Target sequence (Q9HBX9 whole entry, looked up): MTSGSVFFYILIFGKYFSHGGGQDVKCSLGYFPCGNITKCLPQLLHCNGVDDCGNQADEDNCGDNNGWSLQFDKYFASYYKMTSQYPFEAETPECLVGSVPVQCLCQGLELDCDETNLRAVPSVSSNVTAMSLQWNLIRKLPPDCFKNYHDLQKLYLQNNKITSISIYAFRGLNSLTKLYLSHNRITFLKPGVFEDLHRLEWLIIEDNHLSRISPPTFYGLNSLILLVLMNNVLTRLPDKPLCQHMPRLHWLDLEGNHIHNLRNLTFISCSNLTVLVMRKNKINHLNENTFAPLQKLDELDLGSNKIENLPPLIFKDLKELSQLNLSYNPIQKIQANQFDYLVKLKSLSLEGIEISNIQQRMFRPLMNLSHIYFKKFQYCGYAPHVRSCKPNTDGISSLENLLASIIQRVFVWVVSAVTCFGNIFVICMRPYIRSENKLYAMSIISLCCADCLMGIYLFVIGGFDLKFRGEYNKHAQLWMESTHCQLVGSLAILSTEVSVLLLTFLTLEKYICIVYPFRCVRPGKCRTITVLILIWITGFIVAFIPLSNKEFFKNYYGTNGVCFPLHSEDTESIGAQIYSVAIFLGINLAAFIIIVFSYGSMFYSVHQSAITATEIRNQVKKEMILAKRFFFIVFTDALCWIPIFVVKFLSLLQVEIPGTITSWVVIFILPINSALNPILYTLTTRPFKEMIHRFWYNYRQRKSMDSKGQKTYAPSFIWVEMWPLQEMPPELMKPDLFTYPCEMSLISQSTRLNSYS
Akt phos inh – HTS Assay for Inhibitors of Akt Phophorylation: Primary Screen. Neuro2A IGF-stimulated pAkt S473 HTRF, 20 min; active compounds read low. 0.32% of 360,000 active. AID 651550, 2012. activity change, % for hits at 50 µM; in the data active = activity change below about -80%; inconclusive = mostly about -51% to -80%
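Neuro2A cells (4,500/well, DMEM with 0.5% FBS) were treated with compound at a single 50 µM final concentration, stimulated with 6 nM IGF for 20 min at 37 °C, and lysed. Phospho-Akt Ser473 was read by HTRF as 665/615 ratio ×10^4.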
KCNH2 WT inh – qHTS for Inhibitors of KCHN2 3.1: Wildtype qHTS; Voltage-gated inwardly rectifying potassium channel KCNH2 (Homo sapiens), Q12809; U2OS, BacMam KCNH2, thallium flux FluxOr; active compounds read low; activity change, % at 1.84 µM; 0.37% of 340,000 active;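 active = maximum activity change below -70%; inconclusive = maximum activity change between -70% and -50%; inactive = maximum activity change above -50%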
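U2OS cells were transduced with wild-type KCNH2 virus (2.03 x 10^8 / mL) for 4 h at room temperature, then cultured overnight at 37 C. Thallium flux was read with FluxOr dye. Rate constants were normalized to DMSO controls.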
RXFP1 agonist – qHTS Assay for Agonists of the Relaxin Receptor RXFP1 | Relaxin receptor 1 (Homo sapiens), Q9HBX9 | HEK293T-RXFP1 cAMP TR-FRET, 30 min; response scale: percent of porcine relaxin response, buffer zero | Potency, µM (series often up to 57.5 µM), hits mostly activators | 0.3% of 370,000 active; active = well fitted activation curve with a large enough effect; inconclusive = small, poorly fitted or top-dose-only effect; also: nearly all actives have a fitted effect of over 60% in size
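HEK293 cells stably expressing RXFP1, treated 30 min at 37C with compounds plus PDE4 inhibitor Ro 20174; cAMP measured by HTRF TR-FRET. Normalized to buffer and 29 nM porcine relaxin; EC50 by Hill fit.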
KCNH2 3.1 inh – qHTS for Inhibitors of KCHN2 3.1: Mutant qHTS; Potassium voltage-gated channel subfamily H member 2, brain isoform KCNH2 3.1 (human); U2OS KCNH2 3.1, thallium flux FluxOr; active compounds read low; activity change, % (tested at about 1.8 µM); 0.95% of 340,000 active; AID 720553, 2013;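 active = maximum activity change below -70%; inconclusive = maximum activity change from -70% to -50%; inactive = maximum activity change above -50%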;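 also: thallium influx rate constant from kinetic fluorescence after stimulation buffer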
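Steps: virus added to U2OS suspension (4 h, RT, dark); medium with 10% FBS added, cells plated, 37 C overnight; FluxOr/Red40 loading buffer 45 min RT; stimulation buffer, 2 min kinetic read; rate constant normalized.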
Numbers stand for hits. Only some compounds are listed: those with a hit (about 1.7% of all), similar ones and a draw of the others.

COc1ccc(NC(=O)/C=C/c2ccc(OC(F)F)cc2)cn1 was read as RXFP1 antag inactive, Akt phos inh inactive, KCNH2 WT inh inactive, RXFP1 agonist inactive and KCNH2 3.1 inh -74.7.
CCOC(=O)C1(Cc2cccc(OC)c2)CCN(Cc2cccc(OC)c2OC)CC1 was read as RXFP1 antag inactive, Akt phos inh inactive, KCNH2 WT inh inactive, RXFP1 agonist inactive and KCNH2 3.1 inh inactive.
Screening CCN(CC(=O)NCc1ccc(F)cc1)C(=O)Cc1c(F)cccc1Cl returned RXFP1 antag inactive, Akt phos inh inactive, KCNH2 WT inh inactive, RXFP1 agonist inactive and KCNH2 3.1 inh inactive.
COc1ccc([C@H]2[C@H](C(=O)C(C)(C)C)N3N=Cc4ccccc4C3[C@]23N=C(c2ccccc2)OC3=O)cc1OC (stereo partly drawn) was read as RXFP1 antag inactive, Akt phos inh -106%, KCNH2 WT inh inactive, RXFP1 agonist inactive and KCNH2 3.1 inh inactive.
Screening O=C(NCCN1CCN(c2ccccc2F)CC1)c1cccn2c(=O)c3ccccc3nc12 returned RXFP1 antag inactive, Akt phos inh inactive, KCNH2 WT inh inactive, RXFP1 agonist inactive and KCNH2 3.1 inh -79.
COc1ccc(NC(=O)CN(C)C(=O)c2cccc(NS(=O)(=O)c3ccc(Br)cc3)c2)cc1 was read as RXFP1 antag inactive, Akt phos inh inactive, KCNH2 WT inh inactive, RXFP1 agonist inactive and KCNH2 3.1 inh -126.6.
`O=C(Nc1ccccc1)c1cc2c(=O)c3ccccc3oc2nc1C(F)(F)F` gave RXFP1 antag inactive, Akt phos inh -94.2%, KCNH2 WT inh inactive, RXFP1 agonist inconclusive and KCNH2 3.1 inh inactive.
Cc1ccccc1OCC(O)CN1CCC(C)CC1 (stereo not drawn) was read as RXFP1 antag inactive, Akt phos inh inactive, KCNH2 WT inh inactive, RXFP1 agonist inactive and KCNH2 3.1 inh -80.
`COC(=O)C1=C(C)NC(c2c(O)ccc3ccccc23)C(C(=O)OC)=C1C` (stereo not drawn) gave RXFP1 antag inactive, Akt phos inh inactive, KCNH2 WT inh inactive, RXFP1 agonist inactive and KCNH2 3.1 inh -85.
For Cc1noc(C)c1S(=O)(=O)Nc1c(C)n(C)n(-c2ccccc2)c1=O the results were RXFP1 antag inactive, Akt phos inh inactive, KCNH2 WT inh -79.0, RXFP1 agonist inactive and KCNH2 3.1 inh inactive.
`COc1ccc2c(c1OC)C(=O)N(c1ccc(F)cc1)C2` gave RXFP1 antag inactive, Akt phos inh inactive, KCNH2 WT inh inactive, RXFP1 agonist inactive and KCNH2 3.1 inh inactive.
COc1cccc(-c2cccc(NC(=O)C3CCN(Cc4ccc(C)o4)CC3)c2)c1 was read as RXFP1 antag inactive, Akt phos inh inactive, KCNH2 WT inh inactive, RXFP1 agonist inactive and KCNH2 3.1 inh inactive.
`Cc1ccc(-n2c(Cc3ccccc3)nnc2SCC(=O)NNC(=O)Cc2ccccc2)cc1` gave RXFP1 antag inactive, Akt phos inh inactive, KCNH2 WT inh inactive, RXFP1 agonist inactive and KCNH2 3.1 inh -80.1.
`COc1ccccc1C(=O)Nc1ccnn1C1CCN(C)CC1` gave RXFP1 antag inactive, Akt phos inh inactive, KCNH2 WT inh inactive, RXFP1 agonist inactive and KCNH2 3.1 inh inactive.
Screening CCN1C(=O)c2cccc3c(Cl)ccc(c23)C1=O returned RXFP1 antag inactive, Akt phos inh inactive, KCNH2 WT inh inactive, RXFP1 agonist inactive and KCNH2 3.1 inh inactive.
`COc1ccc(NC(=O)CCn2cccc2)cc1` gave RXFP1 antag inactive, Akt phos inh inactive, KCNH2 WT inh inactive, RXFP1 agonist inactive and KCNH2 3.1 inh -78.
Screening CCc1ccccc1NC(=O)CN1CCN(CC(=O)Nc2ccc(-c3ccccc3)cc2)CC1 returned RXFP1 antag inactive, Akt phos inh inactive, KCNH2 WT inh inactive, RXFP1 agonist inactive and KCNH2 3.1 inh inactive.
`N#CC(C#N)=C1C=CC=CN1/C(=C\c1ccccc1)C(=O)c1cccs1` gave RXFP1 antag inactive, Akt phos inh inactive, KCNH2 WT inh inactive, RXFP1 agonist inactive and KCNH2 3.1 inh inactive.
For CCOC(=O)C1(CCOc2ccccc2)CCN(Cc2cccn2-c2ncccn2)CC1 the results were RXFP1 antag inactive, Akt phos inh inactive, KCNH2 WT inh -90.0, RXFP1 agonist inactive and KCNH2 3.1 inh -101.1.
